Measured values published in the supplement of paper PMC9334596.
Values joined by “and” are separate entries in the source; they are usually repeats but may differ in a detail not shown here. Equal entries are not always repeated. The full ranking holds about 5,300 compounds; the median of “PER2::LUC luminescence relative to vehicle control” is about 0.96, and the highest 2% start at about 1.3. What follows is part of a selection rich in the highest values, with near analogues and random picks from the rest.

Test system: mPer2Luc MEF
Experiment: PER2::LUC luminescence relative to vehicle control (fold of vehicle); higher = higher PER2::LUC reporter signal
Details: 10 µM
In short: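 In 384-well plates, ~3000 mPer2Luc reporter mouse embryonic fibroblasts per well were cultured in DMEM with 10% FBS at 37 °C and 5% CO2 for 48 h before compounds from commercial libraries were added at 10 μM. ONE-Glo luciferase readings were taken 24 h and 30 h after treatment. Each value is PER2::LUC luminescence given as fold of vehicle control.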

Row | Compound | PER2::LUC luminescence (time after treatment 24 h) | PER2::LUC luminescence (time after treatment 30 h)
1 | C[n+]1cc(NC(=O)c2cccc(C(=O)Nc3cc4ccccc4[n+](C)c3)n2)cc2ccccc21 | 0.697 | 0.604
2 | CSc1ccc(OCc2ncc([N+](=O)[O-])n2C)cc1 | 1.41 | 1.31
3 | c1nc(CC2CCNCC2)c[nH]1 | 0.32 | 0.4
4 | CCOc1cc2c(c(F)c1OCC)C(=N)N(CC(=O)c1cc(N3CCOCC3)c(OC)c(C(C)(C)C)c1)C2 | 0.14 | 0.117
5 | COc1ccc(-c2c(O)c3c(OC)c4c(cc3oc2=O)OC(C)(C)C=C4)cc1 | 1.5 | 1.46
6 | NCC(O)c1ccc(O)c(O)c1 (stereo not drawn) | 1.47 | 1.55
7 | CC1CCC(C(C)C)C(O)C1 (racemic) | 1.02 | 1.25
8 | CCCC(=O)NCCc1c(I)[nH]c2ccc(OC)cc12 | 0.668 | 0.814
9 | CCN(CC)CCNC(=O)COc1ccc(OC)cc1 | 1.38 | 1.49
10 | COc1ccc(/C=C/C(=O)c2cc(O)ccc2O)cc1 | 0.754 | 0.827
11 | COc1cc(-c2coc3cc(OC)c(OC)c(OC)c3c2=O)cc(OC)c1OC | 0.972 | 0.969
12 | CCOC(=O)[N-]c1c[n+](N2CCOCC2)no1 | 1.09 | 1.74
13 | COc1ccc(C(=O)c2ccccc2O)c(O)c1 | 1.02 | 1.04
14 | Cn1c([N+](=O)[O-])cnc1COC(N)=O | 1.15 | 1.27
15 | O=C(/C=C/c1ccccc1)c1ccc(O)cc1O | 1.21 | 1.43
16 | NCCCCCCCCCCNCCCN | 0.962 | 0.892
17 | Nc1n[n+]([O-])c2ccccc2[n+]1[O-] | 1.36 | 1.15
18 | O=C(O)[C@H]1O[C@@H](Oc2cc3oc(-c4ccccc4)cc(=O)c3c(O)c2O)[C@H](O)[C@@H](O)[C@@H]1O | 1.22 | 1.34
19 | CC1(C)[C@@H](O)CC[C@]2(C)[C@H]3C(=O)C=C4[C@H]5C[C@@](C)(C(=O)O)CC[C@]5(C)CC[C@@]4(C)[C@]3(C)CC[C@@H]12 | 0.97 | 0.899
20 | CC(=O)NN(Cc1ccc(N)cc1)c1ncnc2c1ncn2[C@@H]1O[C@H](CO)[C@@H](O)[C@H]1O | 1.03 | 0.913
21 | COc1cccc(-c2cc(=O)c3ccccc3o2)c1N | 0.951 | 0.985
22 | COc1cnc(NS(=O)(=O)c2ccc(N)cc2)nc1 | 0.926 | 1
23 | CN(Cc1ccccc1)c1ccc2cc(C(=O)O)c(=O)oc2c1 | 1.06 | 0.948
24 | CC(C)=CC[C@@H](OC(=O)C=C(C)C)C1=CC(=O)c2c(O)ccc(O)c2C1=O | 1.03 | 1.03

Row | Compound | PER2::LUC luminescence (time after treatment 24 h) | PER2::LUC luminescence (time after treatment 30 h)
25 | O=C(OOC(=O)c1ccccc1)c1ccccc1 | 1.2 | 0.843
26 | O=C(Nc1cccc(C(F)(F)F)c1)Nc1cc(Cl)ccc1C(=O)O | 1.07 | 1
27 | Cc1nc(C#Cc2cccnc2)cs1 | 1.15 | 1.26
28 | CN1c2ccccc2C(=O)N2CCc3c([nH]c4ccccc34)C21 (stereo in doubt) | 0.589 | 0.628
29 | COc1cccc(C(=O)NCCN2CCN(c3ccc(Cl)cc3)CC2)c1 | 0.833 | 0.96
30 | Oc1ccccc1NCc1ccccn1 | 0.921 | 1.05
31 | Clc1ccc(C(Cn2ccnc2)OCc2ccc(Sc3ccccc3)cc2)c(Cl)c1 (stereo not drawn) | 0.905 | 1.06
32 | O=c1ncc(F)c[nH]1 | 0.979 | 0.911
33 | CC(C)COC(=O)c1ccc(N)cc1 | 1.34 | 1.43
34 | C#CCN(Cc1cc2c(=O)n(C)c(CN3CCN(C)CC3)nc2cc1Cl)c1ccc(C(=O)NCc2cccnc2)cc1 | 0.621 | 0.565
35 | Clc1ccc(Nc2nc3ccccc3c3nc(C4CCCCC4)[nH]c23)cc1Cl | 0.84 | 0.867
36 | O=c1cc(-c2ccccc2)oc2cc(O)c(O)cc12 | 1.41 | 1.47
37 | O=c1ccc2cccc(O)c2[nH]1 | 1.06 | 0.957
38 | COc1ccc(-c2cc(=O)c3c(OC)c(OC)c(OC)cc3o2)cc1OC | 0.736 | 0.843
39 | CC(Nc1ccc(-c2nn[nH]n2)cc1)C(=O)O (racemic) | 0.971 | 0.96
40 | CC1(C)CC2C1CC[C@]1(CBr)CCC3C(CC(=O)O)C(=O)O[C@@]32C1 (stereo partly drawn) | 1.04 | 0.929
41 | Cc1cc(C)c(/C=C2\C(=O)Nc3ccc(Cl)cc32)[nH]1 | 1.06 | 1.02
42 | COC(=O)C(O)CCn1cnc2c(N)ncnc21 (stereo not drawn) | 0.95 | 0.999
43 | CO/N=C(\C(=O)N[C@@H]1C(=O)N2C(C(=O)[O-])=C(C[n+]3ccc(N)n3CCO)CS[C@H]12)c1csc(N)n1 | 1.12 | 1.1
44 | CC[C@@H](C)[C@@H](O)[C@H](C)C(=O)[C@H](C)/C=C(\C)C[C@H](C)[C@@H]1OC(=O)[C@H]1CC | 1.06 | 0.925
45 | COc1cc([C@@H]2CC(=O)c3c(O)cc(O)cc3O2)ccc1O | 0.985 | 0.942
46 | O=C1C[C@@H](c2ccc(O)cc2)Oc2cc(O)cc(O)c21 | 1.46 | 1.25
47 | C=C1/C(=C\C=C2/CCC[C@]3(C)[C@@H]([C@H](C)CC[C@@H](O)C(C)(C)O)CC[C@@H]23)C[C@@H](O)C[C@@H]1O | 0.999 | 0.835
48 | O=C(NC[C@@H]1CN(c2ccc(N3CCOCC3=O)cc2)C(=O)O1)c1ccc(Cl)s1 | 0.948 | 0.975

Row | Compound | PER2::LUC luminescence (time after treatment 24 h) | PER2::LUC luminescence (time after treatment 30 h)
49 | COc1cc(N(C)CCN(C)C)c(N)cc1Nc1nccc(-c2cn(C)c3ccccc23)n1 | 0.57 | 0.54
50 | CC(C)NCC(O)COc1ccc(CC(N)=O)cc1 (stereo not drawn) | 1.26 | 1.06
51 | O=C(Nc1ccc(C(F)(F)F)cn1)c1cccc2cccnc12 | 1.02 | 1.03
52 | Nc1nc(Nc2ccc3c(c2)CCC(N2CCCC2)CC3)nn1-c1cc2c(nn1)-c1ccccc1CCC2 (stereo not drawn) | 0.438 | 0.375
53 | Cc1cc(Nc2ccc(NC(=O)c3ccc(Nc4ccnc5ccccc45)cc3)cc2)nc(N)n1 | 0.945 | 1
54 | COc1cc2ncnc(Nc3cccc(Cl)c3)c2cc1OC | 0.991 and 0.715 | 0.978 and 0.705
55 | CCCCNc1cc(C(=O)O)cc(S(N)(=O)=O)c1Oc1ccccc1 | 1.21 | 1.86
56 | COC(=O)c1ccc2c(c1)nc(NC(=O)c1ccccc1)n2CCCc1ccccc1 | 1.09 | 0.933
57 | Oc1ccc(/C=C/c2cc(O)cc(O)c2)cc1 | 1.46 | 1.29
58 | Clc1cccc(COc2cncc(N3CCNCC3)n2)c1 | 0.246 | 0.301
59 | Cc1cnc(-c2cnc(NCCNc3ccc(C#N)cn3)nc2-c2ccc(Cl)cc2Cl)[nH]1 | 1.56 | 1.06
60 | NCC(O)c1ccc(O)c(O)c1 (racemic) | 1.04 | 1.12
61 | OCc1ccc(-c2ccc(-c3ccc(CO)s3)o2)s1 | 1.48 | 1.62
62 | CC(=O)c1ccc2c(c1)C1C=CCC1C(c1cc3c(cc1Br)OCO3)N2 (stereo not drawn) | 1.02 | 0.942
63 | CCN(CC)CCNC(=O)c1ccc(N)cc1 | 1.11 | 1.27
64 | NC(=O)c1ncn(C2OC(COP(=O)(O)O)C(O)C2O)c1N (stereo not drawn) | 1.36 | 1.3
65 | O=c1[nH]c2ccccc2c2ccccc12 | 1.19 | 0.972
66 | O=C(Nc1ncc([N+](=O)[O-])s1)c1ccc([N+](=O)[O-])c(Cl)c1 | 0.928 | 1.22
67 | OC[C@H]1O[C@@H](n2cnc3c(Nc4ccccc4)ncnc32)[C@H](O)[C@@H]1O | 1.41 | 1.13
68 | COc1ccccc1C(=O)Nc1cc2c(cc1N1CCCCC1)n(C)c(=O)n2C | 0.765 | 0.829
69 | c1ccc(-c2ccc(C(c3ccccc3)n3ccnc3)cc2)cc1 (stereo not drawn) | 1.45 | 1.32
70 | Cc1cc(OCc2nc(-c3ccccc3Cl)cs2)ccc1CCC(=O)O | 1.11 | 1.28
71 | COc1ccc(/C=C/C(=O)c2ccc(O)cc2O)cc1 | 1.51 | 1.56
72 | COc1ccc(C(=O)/C=C/c2ccccc2)cc1 | 1.25 | 1.28

Row | Compound | PER2::LUC luminescence (time after treatment 24 h) | PER2::LUC luminescence (time after treatment 30 h)
73 | OCc1cc2c(cn1)[nH]c1ccccc12 | 0.851 | 0.873
74 | O=c1[nH]c(C2CCCN2)nc2c1oc1ccc(Cl)cc12 (stereo not drawn) | 1.22 | 1.29
75 | CCOC(=O)C1=C(COCCN)NC(C)=C(C(=O)OC)[C@@H]1c1ccccc1Cl | 0.445 | 0.46
76 | COc1cc(O)c(C(=O)/C=C/c2ccccc2)c(OC)c1 | 0.907 | 0.937
77 | O=C(Nc1ccc(C(O)(C(F)(F)F)C(F)(F)F)cc1)c1ccc(C(F)(F)F)cc1 | 0.687 | 0.47
78 | O=C(/C=C/c1ccccc1)c1ccc(O)cc1 | 1.33 | 1.48
79 | N[C@@]1(C(=O)O)CN[C@@H](C(=O)O)C1 | 0.997 | 0.949
80 | Cn1cc(-c2ccc3nnc(Sc4ccc5nn(C)cc5c4)n3n2)cn1 | 0.782 | 0.785
81 | OC[C@H]1O[C@@H](Oc2ccc(O)cc2)[C@H](O)[C@@H](O)[C@@H]1O | 1.02 | 0.876
82 | CC(=O)Nc1ccc(NC(=S)NC(=O)c2ccc(C(C)(C)C)cc2)cc1 | 0.812 | 0.973
83 | CC(C)CCC[C@@H](C)[C@H]1CC[C@H]2[C@@H]3CC=C4C[C@@H](O)CC[C@]4(C)[C@H]3CC[C@]12C | 0.926 | 0.923
84 | O=C1/C(=C/c2cccs2)CCC/C1=C\c1cccs1 | 1.5 | 1.67
85 | CC1(C)CCC(C)(C)c2cc(C(=O)Nc3ccc(C(=O)O)cc3)ccc21 | 1.64 | 1.67
86 | CCCCCCCCCCCCCCCCCC(=O)OC(CC(=O)O)C[N+](C)(C)C (racemic) | 0.909 | 0.786
87 | COc1ccc2cc(CCC(C)=O)ccc2c1 | 1.75 | 1.7
88 | CC(N)(C(=O)O)c1ccc(C(=O)O)cc1 (racemic) | 0.971 | 0.694
89 | c1ccc2c3c([nH]c2c1)[C@H]1[C@@H]2CC[C@@H]([C@@H]4CCCN[C@@H]42)N1CC3 | 1.23 | 1
90 | COc1cccc(NCC(O)Cn2c3ccc(Br)cc3c3cc(Br)ccc32)c1 (stereo in doubt) | 0.88 | 0.955
91 | FC(F)(F)c1cccc(-c2noc(-c3cc(-c4ccccc4)c(C(F)(F)F)s3)n2)c1 | 1.17 | 1.14
92 | O=c1ccn([C@@H]2O[C@H](CO)[C@@H](O)[C@H]2O)c(=O)[nH]1 | 0.979 | 1.03
93 | CCc1c(C(=O)NNC(=O)C(O)c2cc(F)cc(F)c2)ccc(O)c1C (stereo not drawn) | 0.99 | 0.823
94 | CC1=C(/C=C/C(C)=C/C=C/C(C)=C/C=C/C=C(C)/C=C/C=C(C)/C=C/C2=C(C)C(=O)CCC2(C)C)C(C)(C)CCC1=O | 0.908 | 0.963
